From PubChem
CF NFkB inh – inhibitors of cystic fibrosis induced NF-kB; KKLEB NF-kB-GFP reporter, PAF-induced, GFP fluorescence overnight; inhibition, % at 5 µM; 360,000 tested, 0.86% active;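 active = at least 50% inhibition at 5 µM, scaled per plate between neutral and stimulator controls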;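 also: PAF is a Pseudomonas aeruginosa culture filtrate used as stimulus; plate controls were PAF-stimulated DMSO wells for no effect and unstimulated DMSO wells for full effect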
HIF-2a inh – inhibitors of HIF-2a; 360,000 tested, 0.72% active; 786-0 RCC cells HIF-2a reporter, luciferase luminescence, overnight; inhibition, % at 18.8 µM;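 active = inhibition of the luminescence signal of 40% or more relative to plate controls, in a single-dose primary screen at 18.75 µM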
ABHD5-PLIN5 inh – inhibitors of human ABHD5-perilipin-5 interaction. inhibition, % at 4 µM. Split G. princeps luciferase complementation, luminescence, 4 h. 360,000 tested, 0.78% active;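 active = inhibition above the mean inhibition across every tested compound plus 3 SD, cut at about 22% in these data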;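 also: 0% = DMSO only wells and the 100% control is not disclosed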
Peg3 prom inh – inhibitors of Peg3 promoter. inhibition, % at 20 µM. 360,000 tested, 1.7% active. HeLa PEG-Prom luciferase reporter, luminescence, overnight;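 active = inhibition of at least 50% at 20 µM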
Mdm2-MdmX inh – inhibitors of human Mdm2/MdmX interaction; O15151+Q00987; SaOS-2 split-luciferase Mdm2/MdmX complementation, luminescence; inhibition, % at 8 µM; 330,000 tested, 3% active; AID 485346;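 active = inhibition of at least 50% at 8 µM in the primary screen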
KKLEB tox – CF airway cell cytotoxicity counter-screen | AID 602141 | 360,000 tested, 0.36% active | KKLEB CF airway cells viability, ATPlite luminescence, overnight; stronger effect = lower value; cells stimulated with P. aeruginosa culture filtrate | activity change (cytotoxicity), % at 5 µM;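 active = corrected activity change at or below -50% at 5 µM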
Mdm2 MdmX conf – confirmation of human Mdm2/MdmX interaction inhibitors; shares compounds with Mdm2-MdmX inh; Mdm2-MdmX binding, luminescent assay; inhibition, % at 8 µM; 10,000 tested, 55% active; AID 489028; in the data active = inhibition above about 40%
FLuc counter – full-length luciferase inhibition in Mdm2/MdmX counter-screen. shares compounds with Mdm2-MdmX inh. SaOS-2 full-length luciferase counterscreen, luminescence. inhibition, % at 8 µM. 6,200 tested, 77% active. AID 504607;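 active = mean inhibition at 8 µM reaching about 37%, which flags the compound as non-specific, limit read from the data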;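 also: p53-null SaOS-2 cells with luciferase driven by a doxycycline-inducible promoter; compound on cells about two nights before reading with doxycycline added after day one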
* = called active by the depositor; · = no result shown. Sampled rows, rich in hits. Any-hit rate of the full collection: about 4.6%.

SMILES | CF NFkB inh | HIF-2a inh | ABHD5-PLIN5 inh | Peg3 prom inh | Mdm2-MdmX inh | KKLEB tox | Mdm2 MdmX conf | FLuc counter
COc1ccc(C(C(=O)NC2CCCC2)N(C(=O)c2snc(-c3ccc(F)cc3)c2N)c2ccc(F)cc2)cc1 (stereo not drawn) | 25.2 | 17.2 | 0.0 | -0.4 | 56.5* | -27.0 | 8.8 | ·
CNc1nc2ccccc2n1CC(=O)c1ccccc1 | 5.0 | -114.7 | 12.8 | -61.7 | -58.6 | 0.5 | · | ·
Cc1ccc(O)c(/C=N/NC(=O)c2[nH]ncc2Br)c1 | 3.3 | -132.5 | 2.1 | -132.6 | -19.1 | -1.6 | · | ·
CCOc1ccc(C2NC(=O)NC(C)=C2C(=O)OCc2ccccc2)cc1 (stereo not drawn) | 15.2 | 29.0 | 9.0 | 33.5 | 38.5 | -8.4 | · | ·
Cc1cnc(-c2nc3ccccc3n2C(C)C(=O)Nc2c(C)cccc2C)cn1 (stereo not drawn) | · | 5.5 | -1.8 | · | · | · | · | ·
COc1ccc(OCc2cc(C(=O)NCc3cccc(C)n3)no2)c(Cl)c1 | -9.9 | -168.0 | 3.0 | -113.6 | -15.6 | -4.3 | · | ·
CCOc1ccc2c(C)nc(NC3=NC(C)(C)C=C(C)N3)nc2c1 | -1.6 | -4.3 | 5.4 | 40.3 | 50.4* | 1.0 | 33.9 | ·
C=CCn1c(COc2ccc(F)cc2)nnc1SC(C)C(=O)NCC1CCCO1 (stereo not drawn) | 4.8 | 10.9 | 4.2 | 10.5 | -14.1 | -34.8 | · | ·
Cc1ccc(C)c(N2CCN(C(=O)Cn3ncc4c([nH]c5ccc(C)cc54)c3=O)CC2)c1 | 2.1 | 2.1 | 3.2 | 14.8 | 52.1* | 0.8 | -4.0 | ·
Cc1ccc(NC(=O)CCC(=O)N/N=C/c2ccc(O)cc2O)cc1 | -3.3 | 10.3 | 8.1 | 22.7 | 22.2 | 10.3 | · | ·
CC(/C=N/n1c(-c2ccc(Cl)cc2)n[nH]c1=S)=C\c1ccco1 | 0.8 | -9.4 | -1.6 | 21.2 | -16.5 | 5.1 | · | ·
O=c1cc(-c2ccccc2Cl)oc2cccc(O)c12 | 1.0 | -95.3 | -0.9 | -76.4 | 9.3 | -0.7 | · | ·
COc1ccc(/C(C)=N/NC(=O)c2nnn(-c3nonc3N)c2CN(C)c2ccccc2)cc1 | 24.7 | 1.8 | 6.7 | 14.3 | 50.1* | -7.6 | 1.9 | ·
COc1cccc(/C=N/NC(=O)c2[nH]nc3c2CCc2ccccc2-3)c1 | -20.0 | -26.7 | 4.7 | -13.6 | 56.0* | 5.0 | 60.6* | 43.9*
CCc1c(O)nc(SCC(=O)Nc2ccc(Cl)cc2)n(-c2ccccc2)c1=O | 0.3 | -43.2 | 0.7 | -36.0 | · | -7.8 | · | ·
Cn1c(C(=O)NCC2CCCO2)cc2oc3ccccc3c21 (stereo not drawn) | -9.1 | -262.3 | 3.7 | -301.9 | -102.9 | 1.4 | · | ·
CCOC(=O)C(CC)/C(C)=N\NC(=O)c1ccccc1O (stereo not drawn) | -11.1 | -61.9 | 12.3 | 54.0* | 67.8* | -11.5 | 49.8* | 76.8*
COc1cc(S(=O)(=O)Nc2ccccc2)ccc1N=Cc1c(C)[nH]n(-c2ccc(C)cc2)c1=O | · | · | · | · | 67.3* | · | 20.9 | ·
COC(=O)C1=C(C(=O)OC)[C@@H]2N(Cc3ccccc3)c3ccccc3[C@@]23C[C@@H](C(=O)OC)N(C(=O)c2cc(C)oc2C)C3=N1 | 46.1 | 5.3 | 2.0 | 55.0* | 56.6* | -23.9 | 6.8 | ·
N#CCCn1cc(/C=C2\NC(=S)N(c3ccccc3)C2=O)c(-c2ccc(-c3ccccc3)cc2)n1 | 20.2 | 13.1 | -6.0 | 15.1 | 63.3* | -11.0 | 18.6 | ·
CSc1nc2c(cnn2-c2ccc(C)c(C)c2)c(=O)[nH]1 | 4.6 | 6.1 | -3.6 | 59.0* | 53.1* | -4.8 | 5.2 | ·
Cc1ccc(/C=N/NC(=O)C2COc3ccccc3O2)s1 (stereo not drawn) | 9.8 | -136.8 | 4.3 | -87.6 | 53.0* | 8.3 | 76.5* | 57.3*
CC1=CC(C)(C)N(S(=O)(=O)c2ccc(C)cc2)c2ccc(C)cc21 | 44.0 | 14.3 | -8.3 | 35.5 | 54.2* | -23.0 | 60.7* | 107.8*
O=C(/C=C/c1cn(-c2ccccc2)nc1-c1cccnc1)N1CCCC1 | -0.7 | 9.4 | 10.4 | 6.7 | · | 8.3 | · | ·
COc1ccc(C(=O)c2[nH]c(N)c(C(=O)NCCc3c[nH]c4ccccc34)c2-c2ccccc2Br)cc1 | · | -3.8 | 3.3 | · | · | · | · | ·
SMILES | CF NFkB inh | HIF-2a inh | ABHD5-PLIN5 inh | Peg3 prom inh | Mdm2-MdmX inh | KKLEB tox | Mdm2 MdmX conf | FLuc counter
COc1ccc(C(=O)Nc2ccc(Oc3nc(C)nc4sc(-c5ccccc5)cc34)cc2)cc1OC | 48.1 | -9.0 | 2.5 | -1.3 | 55.8* | -53.3* | -4.0 | ·
CCN(CC)CCNC(=O)CN1C(=O)CSc2ccc(S(=O)(=O)N3CCOCC3)cc21 | 10.1 | 19.9 | 4.7 | -7.4 | · | -15.8 | · | ·
Cc1nn2c(N3CCN(C)CC3)cc(C(C)(C)C)nc2c1-c1ccccc1 | 19.7 | 11.8 | 11.2 | 58.6* | 58.4* | -20.2 | 41.1* | 76.2*
Cc1cc(/C=C2\Sc3ccccc3N2C)cc(C)[n+]1CC1CCCO1 (stereo not drawn) | -4.2 | -1.8 | -3.4 | 70.4* | 86.7* | -28.9 | 89.5* | 21.3
COc1ccc2sc3c(=O)[nH]c4ccccc4c3c2c1 | 62.6* | 16.5 | 1.1 | 24.7 | 71.6* | -25.9 | 74.5* | 44.1*
Oc1cc(Nc2ccccc2)cc2cccnc12 | 77.6* | -3.6 | -5.4 | 14.8 | 66.8* | -19.5 | 30.6 | ·
CCn1c(=O)n(CC)c2cc(N3CCCC3)c(NC(=O)c3ccccc3F)cc21 | -13.0 | 4.2 | 2.2 | 19.6 | 11.2 | 1.2 | · | ·
COc1cccc(-c2cc(C(=O)Nc3ccc(N(C)C(C)=O)cc3)c3cc(Br)ccc3n2)c1 | -74.9 | 16.8 | 5.0 | 10.8 | 61.9* | -17.2 | 0.7 | ·
O=C(CCl)N1CCN(S(=O)(=O)Cc2ccccc2)CC1 | -10.9 | -4.0 | -10.2 | 30.4 | 70.7* | -2.2 | 25.2 | ·
C=CCC[C@H](Cc1ccc(F)cc1)C(=O)OC[C@@H](Cc1c[nH]c2ccccc12)NC(=O)[C@@H](CC=C)CC(=O)N[C@@H](CO)Cc1ccccc1 | 17.1 | -8.4 | -15.1 | 28.9 | 45.3 | -26.3 | · | ·
O=C(CNC(=O)c1ccc2c(c1)OCO2)N/N=C/c1cc(Br)ccc1O | 4.7 | 15.7 | -2.0 | 34.2 | 51.6* | 11.7 | 58.5* | 47.0*
CSc1ccc(CN2CCC(C)(Oc3cccc(F)c3)C2)cc1 (stereo not drawn) | 7.6 | 4.3 | 0.1 | -5.0 | · | -13.0 | · | ·
CCOCCCNC(=O)c1ccc2c(c1)N=C(CC)c1cc(Br)ccc1S2 | 32.0 | 24.6 | -1.4 | 31.1 | 66.1* | -7.7 | 59.5* | 113.0*
Cc1cc(C)n(CCc2nc(-c3ccco3)cs2)n1 | 11.7 | 6.6 | 10.3 | -15.2 | 3.8 | -7.5 | · | ·
Cc1ccc(C(=O)Nc2sc(C)c(-c3ccccc3)c2C(N)=O)cc1[N+](=O)[O-] | 29.7 | 6.4 | -3.0 | -178.7 | 72.0* | -13.5 | -3.1 | ·
